Source: PubChem (National Center for Advancing Translational Sciences (NCATS))
HCMV antiviral: blocks human cytomegalovirus replication. activity change, negative = inhibition, % at 57.5 µM. AID 1259415. 410,000 compounds, 4.5% hits. HFF cells, HCMV-luciferase reporter, 72 h; stronger effect = lower value; in the data active = activity change below about -60%; inconclusive = no clear call, values can overlap the other calls; inactive = above about -39%
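Luciferase read-out from HCMV-luciferase-infected HFFs (MOI 1 PFU/cell) 72 h post infection at 37C; compounds added after 16 h cell attachment; activity normalized between buffer-only basal and Salinomycin (10uM) inhibitor controls.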
HCV inhibitor: inhibitors of hepatitis C virus infection; Huh7.5.1 HCVcc-Cre infection, luciferase reporter, 44 h; Potency, µM (highest dose often 41.8 µM), usual class: inhibitors; 340,000 compounds, 3.4% hits; active = well fitted inhibition curve with a large enough effect; inconclusive = small, poorly fitted or top-dose-only effect, or another doubt; inactive = no such curve, though single readings can be large or run the other way
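After 44 h co-culture of compound, cells and HCVcc-Cre (~0.5 moi), substrate is added for 15 min at room temperature and luciferase measured over 15 sec. Cells were seeded at 1,000/well and pre-cultured 4 h.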
MARV entry inh: Marburg virus entry inhibition; Marburg virus pseudotyped entry inhibition, cell reporter; Potency, µM (top dose mostly 37.8 µM), usual class: inhibitors; 300,000 compounds, 1.8% hits; AID 540276; calls by dose curve; tested in HEK293 cells
FMDV inh: antivirals against foot and mouth disease virus; FMDV antiviral cell-based qHTS; Potency, µM (doses to about 57.9 µM), hits mostly inhibitors; 410,000 compounds, 1.2% hits; calls by dose curve; tested in HEK293T cells; also: read-out not given here; nearly all actives have a fitted effect of over 45% in size
LASV entry inh: blocks Lassa virus binding to or entry into cells | Lassa virus pseudotype entry inhibition, cell reporter | Potency, µM (series often up to 37.9 µM), actives largely listed as inhibitors | 300,000 compounds, 1.2% hits; calls by dose curve; tested in HEK293 cells; also: nearly all actives have a fitted effect of over 50% in size
SARS PLpro yeast: SARS-CoV PLP inhibition in yeast; S. cerevisiae expressing SARS-CoV PLpro, growth rescue; Potency, µM (series often up to 32.9 µM), usual class: activators; 330,000 compounds, 0.19% hits; calls by dose curve; also: nearly all actives have a fitted effect of over 55% in size
Numbers stand for hits; n = inactive; u = inconclusive; x = not tested or not shown; + = active, no number; ! = repeats disagree; [ ] = dose if it differs, or a comment. Only some compounds are listed: those with a hit (about 8% of all), similar ones and a draw of the others.

SMILES	HCMV antiviral	HCV inhibitor	MARV entry inh	FMDV inh	LASV entry inh	SARS PLpro yeast
Cn1c(=O)[nH]c(=O)c2c1nc(Br)n2Cc1cccc(Br)c1	-81.6	u	u	n	u	n
COc1cccc(OCc2cc(C(=O)N(C)CCOc3ccc(C)cc3)no2)c1	n	11µM	x	n	x	n
Cc1cc2c(C)nc(-c3ccccc3)nc2o1	n	3.55µM	n	n	n	n
COc1ccc2c(c1)-c1nc(-n3ncc(C(=O)NCc4cccc(C)n4)c3C3CC3)ncc1CC2	x	x	x	n	x	x
C[C@H](NC(=O)OC(C)(C)C)c1nnc(SCc2c(F)cccc2Cl)o1	-78	x	n	n	n	x
N#Cc1cccc(NC(=O)c2ccccc2C(=O)O)c1	n	n	n	n	n	n
CC1CCN(C(=O)C2CCN(c3ncnc4c3nc3n4CCCCC3)CC2)CC1	u	n	x	u	x	n
COc1ccc(Nc2ncnc3c2c(-c2ccccc2)cn3-c2ccc(C)c(Cl)c2)cc1OC	n	x	x	n	n	x
Cc1c(C(=O)NCCN2CCOCC2)oc2ccc(S(=O)(=O)N3CCCCCC3)cc12	-100	n	n	n	n	n
CCOC(=O)c1c(C)[nH]c(C)c1C(=O)COC(=O)/C=C/c1ccc(OC(F)F)cc1	n	31.6µM	u	u	11.2µM	n
COc1ccc(C(=O)Nc2nnc(C)s2)cc1S(=O)(=O)N1CCOCC1	n	u	x	n	x	n
O=C(Cn1nnc(-c2ccccc2Cl)n1)Nc1cccc(S(=O)(=O)N2CCCC2)c1	n	u	u	n	u	n
CCOc1ccc(C(=O)c2cn(CC(=O)Nc3cc(OC)cc(OC)c3)c3ccc(F)cc3c2=O)cc1	n	x	n	n	n	x
NCCCC[C@H]1CN=C(N)N1CC1CCCCC1	u	n	x	n	x	x
O=Cc1cn(Cc2cccc([N+](=O)[O-])c2)c2ccccc12	u	n	0.82µM	n	0.63µM	n
Cc1cc(OCCn2cc(C(=O)c3cccs3)c3ccccc32)ccc1Cl	n	x	u	n	u	x
O=C(C1CCCCC1)N1CCOc2ccc(CN3CCN(Cc4ccccn4)CC3)cc2C1	x	x	x	n	x	x
COc1ccc(CNc2nn3c(-c4cccc(C(=O)N(C)C)c4)cnc3s2)cc1	-66	x	x	n	x	x
CCN(CC)CCNC(=O)c1ccc(NC(=O)c2ccc(COc3ccccc3)cc2)cc1	u	11µM	u	n	n	n
N#C/C(=C\C=C\c1ccccc1[N+](=O)[O-])C(=O)NCc1ccccc1	-98.4	31.6µM	u	n	10µM	n
COc1cccc(C(C[N+](=O)[O-])c2c(C)[nH]n(-c3ccccc3)c2=O)c1 (centres undefined)	n	n	n	n	n	n
Cc1ccc(S(=O)(=O)n2nc(C)c(S(=O)(=O)N3CCC(C)CC3)c2C)cc1	n	x	x	n	n	x
CCCc1c(Cc2cccc(F)c2)ncn1CCc1ccccc1OC	-61	x	x	x	x	x
N#Cc1ccc(-c2ccco2)nc1SCC(=O)c1ccc(Cl)cc1	n	4.5µM	u	n	u	n
O=[N+]([O-])c1cc(F)c2cccnc2c1O	n	n	x	n	x	n
SMILES	HCMV antiviral	HCV inhibitor	MARV entry inh	FMDV inh	LASV entry inh	SARS PLpro yeast
CCN(CC)C(=O)CSc1nc2c(sc(=S)n2CC)c(=O)n1-c1ccccc1	-72	n	n	u	n	n
Cc1cc(OCCN2CCCCC2)nc2ccccc12	n	u	u	n	n	n
COc1ccc(OC)c(C(C(=O)NC2CCCCC2)N(C(=O)c2snc(C(N)=O)c2N)c2ccccc2OC)c1 (centres undefined)	-60.7	n	u	n	u	n
Cc1ccc(N(C(=O)C2COc3ccccc3O2)C(C(=O)NC2CCCCC2)c2cn(C)nc2C)cc1 (centres undefined)	x	n	n	x	n	u
COc1cc(/C=C/c2nc(C#N)c(N3CCCCCC3)o2)cc(OC)c1OC	n	x	u	n	u	x
CCN(CC)CCOC(=O)C(c1ccccc1)c1ccccc1	n	n[8.37 µM]	n	n	n	n
O=[N+]([O-])c1ccc2c(c1)c1ccccc1n2CCO	n	n	n	n	n	n
Cn1c(SCC(=O)N/N=C/c2ccc([N+](=O)[O-])s2)nnc1-c1ccc(Cl)cc1	n	u	12µM	u	u	n
